These results are taken from PubChem BioAssay (NCATS).

A short description of assay [1]: HTS Assay for Allosteric Antagonists of the Human D2 Dopamine Receptor: Hit Validation in HTRF (AID 624455).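 Also: stable D1 dopamine receptor cell line scored for blocking the D1 response; % is scaled to controls: 0 for no effect and ±100 for the full control effect.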 Conditions: Cells stably expressing D1 dopamine receptor, inhibition mode; series mostly up to 46.1 µM. Put shortly:
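First, antagonism was screened by calcium flux in a force-coupled, inducible Hek293 Trex D2 line challenged with EC80 dopamine. Hits then went into an HTRF assay in cells stably expressing D1, testing inhibition of the D1 response.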
Background: TR-FRET usually uses a lanthanide donor and a delayed reading to cut background.

A short description of assay [2]: qHTS assay for small molecule activators of the p53 signaling pathway (AID 651743; active = well fitted activation curve with a large enough effect in the signal ratio, not every such curve was filed as active; the % refers to the signal ratio; also: % of control where 0% means no effect). To be noted: HCT-116 p53RE-bla, beta-lactamase FRET ratio, 16 h; activation: stronger effect = higher value. In outline:
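Read-out is fluorescence intensity from the LiveBLAzer B/G FRET substrate, added for 2 hours at room temperature after HCT-116 p53RE-bla cells had been incubated with compounds for 16 hours at 37 C.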

Assay [3] in a line: qHTS assay for small molecule activators of the nuclear factor-kappa B (NF-kB) signaling pathway (AID 651749; active = well fitted activation curve with a large enough effect in the signal ratio; the % refers to the signal ratio; also: % of control where 0% means no effect). Conditions: NF-kB-bla ME-180 cells, beta-lactamase FRET ratio, 16 h; stronger effect = higher value. In outline:
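Readout: beta-lactamase reporter driven by an NF-kB response element, detected fluorescently as loss of FRET. Cells were the ME-180 line, treated 16 hr at 37C with pin-transferred compound.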

For assay [4], the target named is Tumor necrosis factor (Homo sapiens) (UniProt P01375). The experiment in a line: qHTS assay to identify small molecules that stimulate Tumor Necrosis Factor-alpha (TNF-alpha) secretion (AID 651757; active = well fitted curve in the direction sought with a large enough effect in the signal ratio; the % refers to the signal ratio; also: 0% is about no effect). To be noted: Human cells, HTRF 665/615 ratio; series mostly up to 92.2 µM. In outline: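 Read-out is HTRF, a TR-FRET sandwich of cryptate- and XL665-labeled anti-TNF-alpha antibodies detecting cytokine secreted by THP-1 cells. Cells had been incubated with test compounds at 37 C for 17 hrs beforehand.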
For orientation: In qHTS, concentration-response curves come from the screen itself.

Assay [5] can be described thus: qHTS assay for environmental chemicals that activate the Aryl hydrocarbon Receptor (AhR) signaling pathway (AID 651777). Also: nearly all actives have a fitted effect of over 15% in size. Also: potency is read from the fitted curve at half-maximal effect. As to activation: % of control where 0% means no effect. Conditions: 1A2-DRE human hepatoma cells, luciferase, 24 h; activation: stronger effect = higher value. In outline:
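Quantitative HTS in stably transfected human liver-derived cells whose luciferase gene sits downstream of the CYP1A2 promoter and dioxin response element. After 24 hr exposure at 37 C, One-Glo luminescence was measured.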

Assay [6] has as its target Peroxisome proliferator-activated receptor alpha (Homo sapiens) (UniProt Q07869). The experiment in a line: qHTS assay for small molecule agonists of the peroxisome proliferator-activated receptor alpha (PPARalpha) signaling pathway (AID 651778). Also: % of control where 0% means no effect. To be noted: PathHunter PPARalpha complementation, chemiluminescence, 6 h; stronger effect = higher value. In outline:
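Chemiluminescence from complemented enzyme reported PPARalpha activation in cells after 6 hr of compound treatment at 37 C. The detection reagent was incubated for 60 min at room temperature, and compounds were scored as agonists.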

Assay [7] in a line: qHTS assay for small molecule agonists of the antioxidant response element (ARE) signaling pathway (AID 651741; active = well fitted activation curve with a large enough effect in the signal ratio; the % refers to the signal ratio; also: potency is read from the fitted curve at half-maximal effect; as to activation: % of control where 0% means no effect). Conditions: HepG2 ARE-bla reporter, beta-lactamase FRET ratio, 16 h; series mostly up to 96 µM. In outline: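 Quantitative HTS in HepG2 cells stably expressing an ARE-beta-lactamase reporter; 16 h compound exposure at 37 C, followed by 2 h room-temperature incubation with LiveBLAzer B/G FRET substrate and fluorescence measurement.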

Assay [8] can be described thus: Cytotoxicity counterscreen for NFkB agonists and antagonists (AID 624476).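 Also: potency is read from the fitted curve at half-maximal effect; cells exposed to compound for 48 hours.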 Conditions: NFkB reporter cell line viability counterscreen; series mostly up to 46.1 µM. (The purpose of a counterscreen is to sort out artefacts and off-target activity.)
Assay [9] is described as follows: qHTS Assay for Identification of Small Molecule Agonists for NFkB Signaling Pathway. (AID 624478).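 Also: compounds tested together with TNF alpha at its EC50 of 10 pM; 0% is about no effect.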 Conditions: NFkB pathway reporter cell assay, agonist mode, cells co-stimulated with 10 pM TNF alpha; series mostly up to 46.1 µM. In outline:
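ME-180 cervical carcinoma, stable NFkB-RE beta-lactamase reporter; 1000 cells/well, overnight attachment; cpd + TNF alpha 10 pM final, 5 h 37 C; LiveBLAzer 2 h RT; FRET 460/530 nm, ex 405 nm.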

Assay [10] in a line: Cell Proliferation Assay against the TMD8 Cell Line (AID 651645).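 Also: cells exposed to compound for 48 h before reading.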 To be noted: TMD8 DLBCL cell line proliferation/viability; at 46.1 µM (top of the series). In outline: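 500 TMD8 cells/well, RPMI + Glutamax, no phenol red, 5% FBS; cpd added immediately; 48 h, 37C, 5% CO2; CellTiter-Glo, luminescence. Controls: DMSO = 100%, bortezomib 9.2 uM final = 0%.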
Assay [11] in a line: Cell Proliferation Assay against the HBL1 Cell Line (AID 651646).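 Also: cells exposed to compound for 48 h before reading.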 To be noted: HBL1 DLBCL cells; at 46.1 µM (top of the series). In outline:
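Luminescent ATP read-out (CellTiter-Glo) after 48 h compound exposure of HBL1 cells at 37 °C; percent activity was scaled between DMSO as 100% and 9.2 uM bortezomib (final) as 0%.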

The nature of assay [12]: Cell Proliferation Assay against the TMD8 Cell Line (Caspase readout at 8 hrs) (AID 651713).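 Also: 0% = DMSO and 100% = 9.2 µM bortezomib caspase signal.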 Conditions: TMD8 lymphoma cells, caspase activation luminescence; series mostly up to 46.1 µM. Put shortly: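 Seed log-phase TMD8 cells, add compound by pin tool, incubate 8 h at 37C under 5% CO2, equilibrate to room temperature, add Caspase-Glo, wait 15 min, read luminescence; percent activity uses DMSO and 9.2 uM bortezomib controls.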

Assay [13] has as its target Tyrosine-protein kinase Yes (Homo sapiens) (UniProt P07947). In words: qHTS for small molecule inhibitors of Yes1 kinase: Primary Screen (AID 686947).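 Also: plate controls were DMSO with enzyme for no effect and no-enzyme DMSO wells for full effect; nearly all actives have a fitted effect of over 60% in size.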 To be noted: Yes1 kinase biochemical qHTS inhibition; series mostly up to 76.9 µM. Put shortly:
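Yes1 (4 nM) preincubated 20 min with compound, then 60 min room-temperature reaction with 0.1 mM ATP and 0.3 mg/mL poly(E4Y) in pH 7.5 Tris, 10 mM MgCl2. ADP measured by ADP-Glo luminescence, normalised to enzyme/no-enzyme controls.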

The nature of assay [14]: qHTS for small molecule inhibitors of Yes1 kinase: Counter Assay (AID 686950).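 Also: no kinase present so only ADP-Glo detection of a fixed ADP amount is tested; luminescence from ADP-Glo reporting ADP in a fixed ATP and ADP mixture; 0% = DMSO wells with ATP plus ADP and -100% = ATP-only wells without ADP.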 To be noted: series mostly up to 76.9 µM. In outline:
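Luminescence read-out from ADP-Glo quantifies a fixed ADP amount (0.02 mM ADP with 0.08 mM ATP) after 60 min at room temperature; signal is normalized between DMSO wells with ATP/ADP and with 0.1 mM ATP alone.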

Where “and” joins values, the source holds several entries; their conditions need not be identical. Equal entries are not always repeated. Results filed as inconclusive are left out. Calls of active or inactive are those of the source. Unless noted, calls follow the shape of the dose curve; as a rule, active = well fitted curve in the direction sought with a large enough effect; inconclusive = small, poorly fitted or top-dose-only effect, or another doubt; inactive = no such curve, though single readings can be large; an effect the other way counts as inactive or inconclusive.

Chain of Peroxisome proliferator-activated receptor alpha (Homo sapiens) (Q07869 whole entry, looked up): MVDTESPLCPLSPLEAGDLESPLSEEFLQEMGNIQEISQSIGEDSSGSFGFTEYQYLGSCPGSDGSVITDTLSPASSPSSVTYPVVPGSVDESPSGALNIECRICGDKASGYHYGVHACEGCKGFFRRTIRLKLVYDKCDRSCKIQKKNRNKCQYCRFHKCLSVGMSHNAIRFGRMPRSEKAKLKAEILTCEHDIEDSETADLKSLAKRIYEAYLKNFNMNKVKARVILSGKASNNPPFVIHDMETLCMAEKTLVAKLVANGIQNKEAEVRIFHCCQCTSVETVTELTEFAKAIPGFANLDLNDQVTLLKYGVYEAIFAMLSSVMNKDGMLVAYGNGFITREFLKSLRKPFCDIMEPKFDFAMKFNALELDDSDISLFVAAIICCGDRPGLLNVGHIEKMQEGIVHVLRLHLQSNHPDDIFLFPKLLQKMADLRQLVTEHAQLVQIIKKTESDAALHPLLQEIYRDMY
Chain of Tumor necrosis factor (Homo sapiens) (P01375 whole entry, looked up): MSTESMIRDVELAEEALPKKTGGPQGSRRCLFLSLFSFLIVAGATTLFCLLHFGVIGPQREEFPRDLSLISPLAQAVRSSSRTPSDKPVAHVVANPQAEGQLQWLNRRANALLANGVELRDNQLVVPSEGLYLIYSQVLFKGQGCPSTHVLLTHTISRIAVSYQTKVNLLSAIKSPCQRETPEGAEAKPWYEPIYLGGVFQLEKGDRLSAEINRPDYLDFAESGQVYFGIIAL
Chain of Tyrosine-protein kinase Yes (Homo sapiens) (P07947 whole entry, looked up): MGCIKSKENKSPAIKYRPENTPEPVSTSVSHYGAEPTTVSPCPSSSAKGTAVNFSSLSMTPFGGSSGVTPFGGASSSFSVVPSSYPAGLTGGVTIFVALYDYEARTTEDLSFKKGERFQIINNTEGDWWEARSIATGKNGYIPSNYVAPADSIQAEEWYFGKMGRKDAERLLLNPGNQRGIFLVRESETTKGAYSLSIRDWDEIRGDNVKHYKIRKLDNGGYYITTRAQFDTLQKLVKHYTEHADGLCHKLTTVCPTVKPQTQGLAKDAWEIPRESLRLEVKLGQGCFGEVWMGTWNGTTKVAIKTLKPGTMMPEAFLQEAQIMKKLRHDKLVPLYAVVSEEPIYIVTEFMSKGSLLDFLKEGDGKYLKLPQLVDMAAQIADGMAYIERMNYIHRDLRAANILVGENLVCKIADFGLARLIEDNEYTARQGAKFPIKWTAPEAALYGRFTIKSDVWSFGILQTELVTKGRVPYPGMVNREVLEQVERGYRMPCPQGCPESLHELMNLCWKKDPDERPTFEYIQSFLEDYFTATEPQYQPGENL

Regarding `CN(C)CCC(c1ccc(Cl)cc1)c1ccccn1` (stereo unspecified), the Potency result in [1] is “inactive”. Further, the figures for the activation in assay [2], in assay [3] and in [5] were -2.38% (inactive), -0.341% (inactive) and -0.109% (inactive), respectively. In [4], the outcome was inactive. For the same molecule, the max response in [6] was -7.82% (inactive).
As for `C=CCCCCCCCCC(=O)O`, the activation in assay [2] was -2.56% (inactive); in assay [3] it was -1.28% (inactive); in [5], 1.9% (inactive). Further, the max response in assay [6] was 3.91% (inactive).
Consider `O=C(O)c1ccccc1Nc1cccc(C(F)(F)F)c1`, for which the activation in [2] is 3.61% (inactive); in [3], -0.0531% (inactive); in [5], 0.429% (inactive).
Turning to `c1ccc2sc(SSc3nc4ccccc4s3)nc2c1`, in [7], the Potency is 26.6 µM (active). Also, the activation was 1.84% (inactive) and -0.504% (inactive) in assay [2]; 3.06% (inactive) and 1.84% (inactive) in assay [3]; -0.44% (inactive) and 3.22% (inactive) in assay [5]. Also, the result in [4] was inactive. The max response in assay [6] was -2.43% (inactive) and -7.65% (inactive).
Regarding `Nc1ccc([N+](=O)[O-])cc1O`, the activation was -1.9% (inactive) and 0.18% (inactive) in assay [2]; 0.687% (inactive) and -0.798% (inactive) in [3]; 7.01% (inactive) in assay [5]. The max response in [6] was -5.57% (inactive) and -3.71% (inactive).
Turning to `CN(C)c1ccc(C(=C2C=CC(=[N+](C)C)C=C2)c2ccccc2)cc1`, in assay [6], the max response is -10.3% (inactive).
In the case of `COc1cc(CNC(=O)CCCC/C=C/C(C)C)ccc1O`, the activation in assay [2] was -1.8% (inactive) and -5.67% (inactive); in assay [3], 0.091% (inactive) and 0.703% (inactive); in [5], -0.69% (inactive) and 1.8% (inactive). In assay [4], the result was inactive. Besides, the max response in assay [6] is -1.35% (inactive) and 5.82% (inactive).
In the case of `O=c1cc(-c2ccccc2)oc2ccccc12`, the Potency in assay [7] is 4.61 µM (active) and 5.45 µM (active); in assay [5], 50.1 µM (active) and 44.7 µM (active). Also, the activation in assay [3] is -0.929% (inactive) and -1.54% (inactive). In assay [6], the max response was 0.229% (inactive) and -0.923% (inactive).
With `O=C(OCc1ccccc1)c1ccccc1`, in assay [3], the activation was 0.212% (inactive). In assay [6], the max response is -1.34% (inactive).
Take `CN1[C@@H]2CC[C@H]1CC(OC(=O)C(CO)c1ccccc1)C2` (stereo partly specified): the Potency entry in assay [7] is “inactive”. In addition, in assay [5], the activation is -1.81% (inactive).
As for `Oc1ccccc1O`, the Potency entry in assay [1] is “inactive”. Besides, in assay [2], the activation is 25.3% (inactive). In addition, the max response in assay [6] is -0.837% (inactive).
As to `O=C(O)/C=C\C(=O)O`, the activation was -1.58% (inactive) in assay [2] and -0.21% (inactive) in [3]. Further, the result in assay [4] was inactive. Further, in [6], the max response is -3.33% (inactive).
Turning to `Nc1cc(-c2ccncc2)c[nH]c1=O`, the Potency result in [7] was “inactive”. Moreover, the activation in assay [2] was -0.79% (inactive); in assay [3] it was -2.44% (inactive); in [5], -0.684% (inactive). In addition, the max response in assay [6] is -1.14% (inactive).
As to `C=CCc1cccc(/C=N/NC(=O)CN2CCN(Cc3ccccc3)CC2)c1O`, the Potency in assay [8] is 16.6 µM (active). The molecule was called inactive in [9], in assay [12], in assay [13] and in assay [14]. In addition, the viability (% of control) in assay [10] came to 11.3%. Also, the viability, percent of control in assay [11] came out at 26%.
For `NCCO`, the Potency result in assay [7] is “inactive”. Further, the activation in assay [2] is -4.3% (inactive); in assay [5], -0.695% (inactive). The outcome in [4] was inactive. Moreover, the max response in assay [6] was -2.8% (inactive).
In the case of `CCCCCCCCCCCCCCCC(=O)OC(C)C`, the activation in assay [2] is -1.99% (inactive); in [3], 0.837% (inactive). The max response in assay [6] is 0.689% (inactive).
`CC(C)OC(=O)c1cc(C(=O)OC(C)C)cc([N+](=O)[O-])c1`: the activation in assay [5] was 4% (inactive). Moreover, the max response in assay [6] was 0.0203% (inactive).
With `O=C(O)c1cc(O)c(O)c(O)c1`, the figures for the activation in assay [2], in assay [3] and in assay [5] were -4.32% (inactive), -0.583% (inactive) and -0.689% (inactive), respectively. Besides, the max response in assay [6] was -13% (inactive).
Turning to `Nc1ccc(O)c(C(=O)O)c1`, the Potency result in assay [7] is “inactive”. Also, the activation in [2] was 0.238% (inactive) and -1.06% (inactive); in assay [3] it was -0.163% (inactive) and 0.962% (inactive); in assay [5], 0.023% (inactive) and -1.58% (inactive). Also, the max response in assay [6] is -9.31% (inactive) and -0.252% (inactive).
As to `CCCCCCCCCCCCCCCCCC(=O)O`, the Potency result in [7] is “inactive”. Further, the activation in assay [2] was 2.31% (inactive) and -5.31% (inactive) and -1.74% (inactive); in assay [3], -1.37% (inactive) and -0.0787% (inactive); in assay [5], 0.0234% (inactive) and 0.947% (inactive) and 1.53% (inactive). Further, the result in assay [4] was inactive. Besides, the max response in assay [6] was 3.29% (inactive) and 5.21% (inactive) and -0.146% (inactive).
